Hit rate of the full screen: of about 66,000 compounds, about 960 (1.5%) showed an effect of 50% or more. The sample holds strong results, similar compounds and a random draw of the others, so the mix is not that of the screen.
Test system: Trypanosoma brucei
Assay: Trypanosoma brucei 72 hour study
Format: functional, organism-based
Design: scale not given: in the data most compounds retested in dose-response had high values

## O=C1OCCN1CCCN1CCCC1c1ccc(O)cc1 (stereo unspecified)
30.3 µM, […]
  Percent Effect: -41.53%

## CN(C)CCO[C@H]1CN(CC2CC2)[C@@H]2CCCO[C@H]12.O=C(O)C(F)(F)F.O=C(O)C(F)(F)F
30.3 µM, […]
  Percent Effect: 15.45%

## COCCN1CCC(CNC(=O)c2cc(C)cc(C)c2)C1 (stereo unspecified)
30 µM, 30.03 µM
  Percent Effect: 28.41%

## CC(=O)NCc1nc(CCOc2ccc(Cl)cc2)no1
30 µM, 30.03 µM
  Percent Effect: -81.13%

## CC(NC(=O)c1ccc(=O)n(C)c1)c1ccccc1-n1cccn1 (stereo unspecified)
30 µM, 30.03 µM
  Percent Effect: -14.43%

## CN(C)C(=O)COC[C@H]1CC[C@@H]2[C@@H](CCN2Cc2ccco2)O1.O=C(O)C(F)(F)F
30 µM, 30.03 µM
  Percent Effect: -23.12%

## CN1CC(=O)N(c2cccnc2)CC12CCN(C(=O)c1cccn1C)C2.O=C(O)C(F)(F)F.O=C(O)C(F)(F)F (stereo unspecified)
30.3 µM, […]
  Percent Effect: -4.553%

## O=C(C1CCC1)N1C[C@@H]2CC[C@H](C1)N(S(=O)(=O)c1cccnc1)C2
30 µM, 30.03 µM
  Percent Effect: -15.99%

## CC(C)NC(=O)c1csc(NC2CC2)n1
30 µM, 30.03 µM
  Percent Effect: -15.9%

## COc1cccc(-c2noc(-c3ccc(NCC(C)C)nc3)n2)c1OC
30 µM, 30.03 µM
  Percent Effect: 3.504%

## CSc1ccc(-c2nc(CN3CCC(CN)C3)c(C)o2)cc1 (stereo unspecified)
30 µM, 30.03 µM
  Percent Effect: 56.38%

## O=C(c1ccc(F)cc1)N1C[C@@H]2CN(c3ncccn3)C[C@@H]2C1
30.3 µM, […]
  Percent Effect: -32.62%

## CN(C)c1ncc(C2Nc3cc(Cl)ccc3C3=NCCCN32)cn1.Cl (stereo unspecified)
30.3 µM, […]
  Percent Effect: 62.93%

## Cc1csc2c(N3CCNC(C(=O)NCc4cccnc4)C3)ncnc12 (stereo unspecified)
30 µM, 30.03 µM
  Percent Effect: -5.987%

## CNC(=O)NC(=O)CN1CCCC(Cc2ccccc2OC)C1 (stereo unspecified)
30.3 µM, […]
  Percent Effect: 26.83%

## CCCc1cncnc1N1CCC(NCCc2ccc(O)cc2)CC1
30 µM, 30.03 µM
  Percent Effect: -6.649%

## Cc1nccn1CCC1CCNCC1.Cl.Cl
30.3 µM, […]
  Percent Effect: -19.74%

## O=C(O)C(F)(F)F.O=C(O)C(F)(F)F.c1cncc(N2CCCC3(CCN(CCN4CCCC4)CC3)C2)c1
30.3 µM, […]
  Percent Effect: -7.746%

## O=C(c1ccc(=O)[nH]c1)N1CCC(Oc2cccc(C(F)(F)F)c2)CC1
30.3 µM, […]
  Percent Effect: 9.238%

## CCN(CC)CCCNc1nccc(-c2cn(C)nc2C)n1
30.3 µM, […]
  Percent Effect: 0.2363%

## CN(C)c1ccc(-c2cc(C(=O)O)cc(S(=O)(=O)NC3CC3)c2)cc1
30 µM, 30.03 µM
  Percent Effect: 102.4%

## Cc1nc(CNc2cccc(Cl)c2Cl)cs1
30.3 µM, […]
  Percent Effect: 13.05%

## Fc1cnc(N2C[C@H]3CCC[C@@]3(COc3ccccn3)C2)nc1.O=C(O)C(F)(F)F.O=C(O)C(F)(F)F
30 µM, 30.03 µM
  Percent Effect: 83.95%

## Cc1nc(-c2ccc(F)c(F)c2)cc(C2CCNCC2)n1.Cl
30.3 µM, […]
  Percent Effect: 101.1%

## CC1N(c2cnn(C)c2)C(=O)COC12CCN(c1ncccn1)CC2.O=C(O)C(F)(F)F (stereo unspecified)
30.3 µM, […]
  Percent Effect: -2.456%

## Cc1noc(C)c1CN1CCc2ncnc(-c3ccccc3)c2CC1.O=C(O)C(F)(F)F
30.3 µM, […]
  Percent Effect: -55.88%

## CC(C)(C)n1ncc2c1CCCC2NCc1cccc2c1OCCO2 (stereo unspecified)
10 µM
  Percent Effect: 0.9444%
30.3 µM, […]
  Percent Effect: 51.24%

## CCn1ncc2c1CCCC2NCc1cccc2c1OCCO2 (stereo unspecified)
30 µM, 30.03 µM
  Percent Effect: 6.251%

## CC(C)(C)n1ncc2c1CCCC2NCc1cccc2c1OCO2 (stereo unspecified)
30 µM, 30.03 µM
  Percent Effect: -18.28%

## Cc1ccc(N2C[C@H](C)[C@]3(CCN(c4cccnc4)C3=O)C2)nn1.O=C(O)C(F)(F)F.O=C(O)C(F)(F)F
30.3 µM, […]
  Percent Effect: -32.51%

## O=C(NC1CCCC1)[C@@H]1C[C@@H]2CCN(Cc3ccoc3)C[C@H]2O1.O=C(O)C(F)(F)F
30.3 µM, […]
  Percent Effect: -88.78%

## Cc1nc(CN2CCO[C@@H]3CN(C(=O)CC4CC4)C[C@@H]3C2)cs1.O=C(O)C(F)(F)F
30 µM, 30.03 µM
  Percent Effect: 48.86%

## Cc1nc(CN2CCO[C@@H]3CN(C(=O)CN(C)C)CC[C@@H]3C2)cs1
30 µM, 30.03 µM
  Percent Effect: 8.371%

## Cc1nc(CN2CCO[C@@H]3CN(C(=O)CC4CC4)CC[C@@H]3C2)cs1
30 µM, 30.03 µM
  Percent Effect: 61.23%

## CCC(=O)N1CCC2(CC1)C(c1cccnc1)CC(=O)N2CCOC.O=C(O)C(F)(F)F (stereo unspecified)
30.3 µM, […]
  Percent Effect: -33.93%

## CO[C@H]1CN(C(=O)c2cccnc2)[C@@H]2CCCO[C@H]12.O=C(O)C(F)(F)F
30.3 µM, […]
  Percent Effect: -49.74%

## COc1cc(CNCC(C)O)cc(Cl)c1OCc1ccc(C)cc1.Cl (stereo unspecified)
30 µM, 30.03 µM
  Percent Effect: 97.25%

## COc1cccc(CNC(C)C)c1OCc1ccc(C)cc1.Cl
30 µM, 30.03 µM
  Percent Effect: -4.618%

## CC(O)CNCc1ccc(OCc2ccc3c(c2)OCCO3)cc1.Cl (stereo unspecified)
30 µM, 30.03 µM
  Percent Effect: -67.49%

## COc1ccc(C[C@H]2CNCC[C@H]2OC)cc1.O=C(O)C(F)(F)F
30.3 µM, […]
  Percent Effect: 13.15%

## Cc1n[nH]c2ncc(CNC3CCN(Cc4ccccn4)CC3)cc12.Cl
30 µM, 30.03 µM
  Percent Effect: -2.543%

## Cl.c1cnc(N2CCCC(NCc3ccc(-n4ccnc4)cc3)C2)nc1 (stereo unspecified)
30.3 µM, […]
  Percent Effect: 10.24%

## Cc1n[nH]c2ncc(CNC3CCCN(c4ncccn4)C3)cc12.Cl (stereo unspecified)
30 µM, 30.03 µM
  Percent Effect: 72.79%

## COc1cccc(S(=O)(=O)N2C[C@@H](N(C)C)[C@H](C(C)C)C2)c1
30 µM, 30.03 µM
  Percent Effect: -34.95%

## CC(C)S(=O)(=O)N1CCC(Cc2cccc(C(=O)O)c2)C1 (stereo unspecified)
30 µM, 30.03 µM
  Percent Effect: -22.39%

## CC(C)[C@@H]1CN(S(=O)(=O)c2cccc(C(=O)O)c2)C[C@H]1N(C)C
30 µM, 30.03 µM
  Percent Effect: 98.32%

## COCCN1CC2(CCOCC2)c2cc(NC(=O)C3CC=CC3)ccc21.O=C(O)C(F)(F)F
30.3 µM, […]
  Percent Effect: 4.18%

## COc1cc(-c2cc(-c3ccn(C)c3)nc(N)c2C#N)cc(OC)c1O
30 µM, 30.03 µM
  Percent Effect: -22.54%

## Cc1noc(C)c1-c1ccc(C2CCCN2C(=O)Cn2ccnc2)nc1 (stereo unspecified)
30.3 µM, […]
  Percent Effect: -4.122%

## CN(C)C(=O)CN1CCCC(c2cncc(-c3cccc(Cl)c3)n2)C1 (stereo unspecified)
30.3 µM, […]
  Percent Effect: 53.32%

## CN(C)C(=O)CN1CCC(c2cncc(-c3cccc(Cl)c3)n2)CC1
30.3 µM, […]
  Percent Effect: 45.69%

## CN(C)C(=O)CN1CCCC(c2nccnc2-c2cccc(Cl)c2)C1 (stereo unspecified)
30.3 µM, […]
  Percent Effect: -2.355%

## CO[C@H]1C[C@@H]2CN(C(=O)c3cccc4c3OCCO4)C[C@@H]2C1
30.3 µM, […]
  Percent Effect: -23.55%

## O=C(C1CC1)N1CC[C@H](O)[C@@H]1Cc1ccccc1
30.3 µM, […]
  Percent Effect: -5.545%

## CC(C)c1cc(N2CC[C@H](F)C2)n2nccc2n1
30.3 µM, […]
  Percent Effect: 99.84%

## CC(C)c1cc(N2CCC[C@H](N)C2)n2nccc2n1
30.3 µM, […]
  Percent Effect: -37.71%

## CC(C)c1cc(N2CCC(N)CC2)n2nccc2n1
30 µM, 30.03 µM
  Percent Effect: 38.85%

## CC(C)c1cc(N2CCC(C(C)N3CCCC3)CC2)n2nccc2n1 (stereo unspecified)
30.3 µM, […]
  Percent Effect: 88.53%

## CC(C)c1cc(N2CCC(N(C)C)C2)n2nccc2n1 (stereo unspecified)
30.3 µM, […]
  Percent Effect: 4.814%

## CC(C)c1cc(N2CCSCC2)n2nccc2n1
30.3 µM, […]
  Percent Effect: -15.7%

— ChEMBL document CHEMBL3988442, “University of Dundee, Small-Polar-MMV Screening Library” (2021)
